Measurements as given in PubChem BioAssay (NCI).
Compounds without any hit were thinned out: in the full panel of roughly 79,000, 15% have a hit. Rule as the data show it: active = growth inhibition above about 70%; inactive = the rest.

How the values were obtained:
[1] = NCI Yeast Anticancer Drug Screen. Data for the rad50 strain (AID 155);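 also: 0% = growth of vehicle-only cultures of the same strain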; conditions: S. cerevisiae rad50 strain growth inhibition; at 50.0 µM; active compounds read high
How it was run: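 Compounds were tested on a yeast strain with an engineered DNA damage repair alteration; the reported value is growth inhibition normalised to vehicle treatment.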

[2] = NCI Yeast Anticancer Drug Screen. Data for the mec2-1 strain (AID 157); conditions: S. cerevisiae mec2-1 strain, at 50.0 µM, active compounds read high
How it was run: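 Vehicle-treated cultures served as reference for growth inhibition of compound-exposed mec2-1 yeast.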

[3] = NCI Yeast Anticancer Drug Screen. Data for the sgs1 mgt1 strain (AID 161);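 also: 0% = growth of cultures given vehicle only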; conditions: S. cerevisiae sgs1 mgt1 strain, at 50.0 µM, active compounds read high
How it was run: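 Mutant yeast exposed to compound; growth scored against vehicle-only wells.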

[4] = NCI Yeast Anticancer Drug Screen. Data for the cln2 rad14 strain (AID 165);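 also: 0% = growth equal to vehicle treated cultures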; conditions: S. cerevisiae cln2 rad14 strain, at 50.0 µM, active compounds read high
How it was run: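 Each compound was tested on cln2 rad14 yeast. Inhibition of growth was calculated against vehicle-exposed controls.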

[5] = NCI Yeast Anticancer Drug Screen. Data for the bub3 strain (AID 167); conditions: S. cerevisiae bub3 mutant strain, at 50.0 µM, active compounds read high
How it was run: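 Growth of a checkpoint-deficient yeast mutant is measured after compound exposure. Values represent inhibition relative to vehicle.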

[6] = NCI Yeast Anticancer Drug Screen. Data for the mlh1 rad18 strain (AID 175); conditions: S. cerevisiae mlh1 rad18 strain growth inhibition; at 50.0 µM; active compounds read high
How it was run: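 Vehicle-treated cultures served as the reference for growth inhibition in a yeast strain carrying DNA damage repair alterations exposed to each compound.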

Measured: growth inhibition

CN(C=O)C1CCC2C3CC=C4CC(OC=O)CCC4(C)C3CCC21C (stereo unspecified)
inactive: [1] 1.35% | [2] 11.3% | [3] 3.85% | [4] 5.95% | [5] -2.9% | [6] -2%

O=S(=O)(O)CS(=O)(=O)O
inactive: [1] -21.9% | [2] -2.3% | [3] 8.3% | [4] -26.4% | [5] 4.9% | [6] -1.15%

C[N+](C)(C)CC(O)CC#N (stereo unspecified)
inactive: [1] -2.25% | [2] 1.75% | [3] -4% | [4] -8.35% | [5] 0.55% | [6] -1.8%

COC(=O)C(=O)C(C(=O)c1cccc2ccccc12)c1nc2n(c1O)C(=N)N=N2 (stereo unspecified)
inactive: [1] 18.4% | [2] 4.45% | [3] 11.6% | [4] -4.9% | [5] -2.75% | [6] 0.8%

CC(=O)Nc1ccc(S(=O)(=O)NC(=O)NCCC(C)C)cc1
inactive: [1] 1.95% | [2] 2.45% | [3] 9.8% | [4] -20.2% | [5] 8.6% | [6] 7.85%

Cn1c(=O)c2c(nc(CN3CCOCC3)n2C)n(C)c1=O
inactive: [1] -1.35% | [2] -11.2% | [3] 3.55% | [4] -25.4% | [5] 3.6% | [6] 7.2%

Cc1cc(S(=O)(=O)Nc2cc(N)[nH]n2)c(SCc2nc(N)nc(N(C)C)n2)cc1Cl
inactive: [1] 11.2% | [2] 8.7% | [3] -0.1% | [4] 2.7% | [5] 6.6% | [6] 8.05%

Nc1nc2c(c(-c3ccc(Cl)cc3)n1)CN(CCCC(=O)O)C2=O
inactive: [1] -1.8% | [2] 13.9% | [3] 7.4% | [4] -0.15% | [5] 2.35% | [6] 10.7%

COc1ccc(CCN2C(=O)C(=O)N(C(C)C)C2=O)cc1OC
inactive: [1] 7.9% | [2] 1.6% | [3] 13% | [4] 16.4% | [5] 4.85% | [6] 14.7%

CCOC(=O)NN(C(=O)OCC)C(C(=O)c1ccccc1)N(NC(=O)OCC)C(=O)OCC
inactive: [1] 27.6% | [2] 9.9% | [3] 16.9% | [4] 46.4% | [5] 20.9% | [6] 22.4%

COC(=O)Nc1ccc(C)cc1[N+](=O)[O-]
inactive: [1] 5.5% | [2] -8.75% | [3] -13.4% | [4] -50.4% | [5] 6.4% | [6] -0.6%

O=C1C(=C(c2ccccc2)N2CCCCC2)C(=O)c2ccccc21
inactive: [1] 14.9% | [2] -3.6% | [3] 15.1% | [4] -7.75% | [5] 19.3% | [6] 3.2%

CCOc1ncc(C(=O)c2ccc(C)cc2)c(OCC)n1
inactive: [1] -8.55% | [2] -20.4% | [3] -6.2% | [4] -58.9% | [5] 3.6% | [6] -20.4%

O=S(=O)(SC1=NCCN1)c1cccc2ccccc12
inactive: [1] 3% | [2] 3.5% | [3] 20.1% | [4] 30% | [5] -3% | [6] 8.45%

CCCCCC(N)=O
inactive: [1] 16.6% | [2] -7.05% | [3] 4.25% | [4] 15.2% | [5] 14.8% | [6] 31.8%

CO[C@H]1CC[C@@]2(C)C(=CC[C@H]3[C@@H]4CC[C@H]([C@H](C)CCCC(C)C)[C@@]4(C)CC[C@@H]32)C1
inactive: [1] -4.65% | [2] -20.4% | [3] 18.1% | [4] 24.7% | [5] 17.2% | [6] 9%

Cc1cc(C)nc(NS(=O)(=O)c2ccc(Nc3c4ccccc4nc4c(C(=O)Nc5ccc(S(=O)(=O)N=C(N)N)cc5)cccc34)cc2)n1
inactive: [1] 24.1% | [2] 35.8% | [3] 30.9% | [4] 35.2% | [5] 19.6% | [6] 44.1%

CCC(C(CC(=O)c1ccccc1)c1ccccc1)[N+](=O)[O-] (stereo unspecified)
inactive: [1] 9.7% | [2] -0.65% | [3] 0.6% | [4] -42.3% | [5] 10.2% | [6] -5.65%

COc1ccc(C(=N)c2ccccc2C)cc1
inactive: [1] 8% | [2] -8.65% | [3] 6.05% | [4] 1.65% | [5] 8.5% | [6] -8.4%

OCC1C=Cc2ccccc21 (stereo unspecified)
inactive: [1] -3.8% | [2] 0.65% | [3] -0.6% | [4] 2.15% | [5] 14.5% | [6] -2.4%

Nc1cc(CO)cc(Nc2c3ccccc3nc3ccccc23)c1
inactive: [1] 26.8% | [2] 7.35% | [3] -30.8% | [4] -6.95% | [5] 0.65% | [6] 48.5%

CC(=O)CCCC(=O)O
inactive: [1] 10.5% | [2] 1.25% | [3] -24.5% | [4] -11.9% | [5] 0.45% | [6] 10.2%

CCc1nc2c(cnn2C)c(=O)n1-c1ccccc1
inactive: [1] -5% | [2] -6.35% | [3] -1.2% | [4] 3.9% | [5] 10.6% | [6] 7.55%

C[P+]1(CCc2ccc(Cl)cc2)CC=CC1
inactive: [1] -4.15% | [2] 5.2% | [3] -2.9% | [4] -18.9% | [5] 0.2% | [6] -3.95%

CC(=O)NC(C)C#N (stereo unspecified)
inactive: [1] -15.4% | [2] -14.1% | [3] -0.2% | [4] -4% | [5] -8.7% | [6] 5.55%

CCC1CCCCCC1=O (stereo unspecified)
inactive: [1] -34% | [2] -27.2% | [3] -18.6% | [4] -25.4% | [5] -30.4% | [6] -21.3%

COc1ccc(/C=C/C(=O)c2ccc(Br)cc2)cc1
inactive: [1] -33.4% | [2] -67.5% | [3] -34.2% | [4] 2.75% | [5] -14.4% | [6] -44.3%

CC(=O)Nc1c(Cl)cc(N)cc1Cl
inactive: [1] 9.35% | [2] -23.4% | [3] 2.3% | [4] 9.85% | [5] -16.4% | [6] 4.3%

OC(CBr)c1cc(-c2ccc(Cl)cc2)nc2c(-c3ccccc3)cccc12 (stereo unspecified)
inactive: [1] -3% | [2] 3.85% | [3] -4.05% | [4] -25.4% | [5] 2.35% | [6] 28.7%

CC(C)CC(NC(=O)C(COC(C)(C)C)NC(=O)C(CSC(c1ccccc1)(c1ccccc1)c1ccccc1)NC(=O)OC(C)(C)C)C(=O)OC(C)(C)C (stereo unspecified)
inactive: [1] -16.1% | [2] 11.9% | [3] -1.75% | [4] -16.6% | [5] -13.9% | [6] 8.05%

COC1C(O)CC(OC2C(C)OC(Oc3cc(O)c4c(O)c5c(cc4c3)C[C@@H]([C@H](OC)C(=O)[C@@H](O)[C@@H](C)O)[C@H](OC3CC(OC4CC(OC6CC(C)(O)C(O)C(C)O6)C(O)C(C)O4)C(O)C(C)O3)C5=O)CC2OC(C)=O)OC1C (stereo partly specified)
inactive: [1] -7.9% | [2] -3.45% | [3] -32.9% | [4] 10% | [5] 2.45% | [6] 0.4%

CCCCNC(=O)c1ccccc1N
inactive: [1] -20.2% | [2] -6.15% | [3] -30.7% | [4] -8% | [5] -16% | [6] -22.4%

NC(=O)NN/C=C(/C=Nc1ccccc1)[N+](=O)[O-]
inactive: [1] 17.4% | [2] 7.35% | [3] 1.2% | [4] 5.35% | [5] 6.55% | [6] 0.95%

O=C/C(=C1/C=Cc2cc([N+](=O)[O-])ccc2S1)c1ccccc1
inactive: [1] -6.5% | [2] -18.8% | [3] -11% | [4] -14.8% | [5] -9.05% | [6] -6.6%

CCCCON1C[C@H](OC(C)=O)C(OC(C)=O)[C@H](OC(C)=O)C1 (stereo partly specified)
inactive: [1] -44.8% | [2] -15.9% | [3] -39.1% | [4] -10.4% | [5] 16.9% | [6] -24.6%

CCN(CC)c1ccc(C=O)cc1
inactive: [1] 6.8% | [2] -11.1% | [3] -36.5% | [4] -6.4% | [5] 13.2% | [6] -11.1%

CCN(CC)CCOc1ccc(Cc2nc3c([nH]2)c(=O)n(C)c(=O)n3C)cc1
inactive: [1] 21.6% | [2] 2.85% | [3] 14.2% | [4] 34.5% | [5] 5.1% | [6] 11.3%

O=C(C[n+]1cc(Br)cc(Br)c1)c1ccc(Cl)cc1
inactive: [1] -9.6% | [2] -15.8% | [3] -13% | [4] -13.8% | [5] -30.1% | [6] -7.9%

O=Cc1sccc1NC(=O)c1ccccc1
inactive: [1] 2.65% | [2] -14.6% | [3] -18% | [4] -18.1% | [5] -7.5% | [6] 9.15%

CN(C(=O)C12C3C4C1C1C2C3C41C(=O)N(C)C(C)(C)C)C(C)(C)C (stereo unspecified)
inactive: [1] 13.9% | [2] 11.5% | [3] -7.4% | [4] 9.45% | [5] 23.4% | [6] -2.4%

CCOC(=O)c1ccc(NC(=O)Oc2cc(C)c(Cl)c(C)c2)cc1
inactive: [1] 7.8% | [2] -3.4% | [3] 2.65% | [4] 6.35% | [5] 14.9% | [6] -3.65%
